High-throughput results: PubChem, National Center for Advancing Translational Sciences (NCATS)
Peg3 imprint – qHTS Assay for Compounds that Induce Erasure of Genomic Imprints; mouse ES Peg3-LacZ reporter, beta-gal luminescence, 40 h; Potency, µM (doses to about 60.7 µM), without a hit: top-dose activity change, positive = activation, usual class: activators; hit rate 0.02% among 110,000
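Readout: BetaGlo luminescence (5 min, room temp) for LacZ from the normally silent maternal Peg3 allele in female Peg3LacZ-Neo ES cells. Cells 300/well, 40 h, 37C, 5% CO2. Data normalized per plate to negative controls.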
Tau fil binding – qHTS Assay for Tau Filament Binding; Potency, µM (series often up to 57.1 µM), without a hit: at the highest dose activity change, negative = inhibition; recombinant tau filaments, thioflavin S fluorescence, 15 h; filaments grown with octadecylsulfate alongside compound; AID 596, 2007; hit rate 2% among 71,000; Microtubule-associated protein tau (Homo sapiens), P10636;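 also: % is scaled to controls: 0 for no effect and ±100 for the full control effect; actives lower thioflavin S fluorescence by blocking filaments or displacing dye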
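Recombinant tau protein (human, 1 uM final) plus 30 uM ODS in HEPES pH 7.4 with NaCl, DTT and thioflavine S. Compound present from the start; fluorescence at 510 nm after 15 h, 37 C.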
FLuc inh – qHTS Assay for Inhibitors of Firefly Luciferase; Potency, µM (series often up to 57.1 µM), inactives show at the highest dose activity change, negative = inhibition, actives largely listed as inhibitors; Luciferin 4-monooxygenase (Photinus pyralis), P08659; purified firefly luciferase, luminescence, 8 min; hit rate 2.2% among 72,000; also: % is scaled to controls: 0 for no effect and ±100 for the full control effect; nearly all actives have a fitted effect of over 40% in size
Target sequence (P08659 whole entry, looked up): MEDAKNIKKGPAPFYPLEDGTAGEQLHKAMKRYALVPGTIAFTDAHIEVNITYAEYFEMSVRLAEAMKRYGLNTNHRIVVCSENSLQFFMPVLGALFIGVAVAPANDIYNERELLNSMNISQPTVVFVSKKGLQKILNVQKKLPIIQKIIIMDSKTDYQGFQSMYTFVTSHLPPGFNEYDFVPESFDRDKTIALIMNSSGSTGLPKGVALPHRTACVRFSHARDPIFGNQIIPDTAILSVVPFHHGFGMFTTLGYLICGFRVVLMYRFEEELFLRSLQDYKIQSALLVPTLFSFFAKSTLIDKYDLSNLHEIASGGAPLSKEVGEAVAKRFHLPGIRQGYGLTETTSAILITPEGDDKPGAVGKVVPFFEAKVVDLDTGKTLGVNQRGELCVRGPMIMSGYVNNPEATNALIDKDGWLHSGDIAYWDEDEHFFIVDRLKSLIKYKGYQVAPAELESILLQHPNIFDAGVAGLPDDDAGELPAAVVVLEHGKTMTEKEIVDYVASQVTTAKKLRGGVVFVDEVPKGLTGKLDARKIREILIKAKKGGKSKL
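Firefly luciferase (PKLight detection mix) with 10 uM ATP in pH 7.2 imidazole buffer (KCl, MgCl2, Tween 20, BSA). Compounds tested across a concentration series (qHTS). Luminescence read after 8 min at ambient temperature.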
p53ts 39C tox – qHTS Screen for Compounds that Selectively Target Cancer Cells with p53 Mutations: Cytotoxicity of p53ts Cells at the Nonpermissive Temperature; H1299-p53A138V viability at 39C, ATP luminescence, 24 h; Potency, µM (top dose mostly 46.1 µM), without a hit: at the top dose activity change, negative = cell killing, usual class: cytotoxic; hit rate 1.5% among 130,000; also: % is scaled to controls: 0 for no effect and ±100 for the full control effect; nearly all actives have a fitted effect of over 55% in size
p53ts 32C kill – qHTS Screen for Compounds that Selectively Target Cancer Cells with p53 Mutations: Cytotoxicity of p53ts Cells at the Permissive Temperature; H1299-p53A138V at 32C, ATP luminescence viability, 24 h; Potency, µM (doses to about 46.1 µM), for inactives: at the top dose activity change, negative = cytotoxicity, actives largely listed as cytotoxic; hit rate 0.93% among 130,000; AID 924, 2007;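 also: 0% = DMSO and -100% = full killing by reference compound; nearly all actives have a fitted effect of over 55% in size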
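Cells: H1299 p53ts (A138V), 600/well, pre-incubated 16–30 h at 37C. Cpd up to 46 uM, 24 h, 32C. Readout: ATPlite luminescence, 20 min RT. Normalization: DMSO vs tamoxifen 100 uM. AC50 by Hill equation.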
Numbers without * were called inactive; i = inactive; u = inconclusive; x = no result shown; [ ] = dose if it differs, or a comment. An excerpt weighted towards active compounds, which were near 3.4% of everything screened. Calls follow the shape of the dose curve; as a rule, active = well fitted curve in the direction sought with a large enough effect; inconclusive = small, poorly fitted or top-dose-only effect, or another doubt; inactive = no such curve, though single readings can be large; an effect the other way counts as inactive or inconclusive. Potency is read from the fitted curve at half-maximal effect.

SMILES	Peg3 imprint	Tau fil binding	FLuc inh	p53ts 39C tox	p53ts 32C kill
CCCOc1ccc(C(=O)N(Cc2cccs2)c2ccc(C)cc2)cc1	-9%[10.9 µM]	x	x	-17%	12%
CCOCCCn1c(=N)c(C(=O)NCc2ccccc2)cc2c(=O)n3ccccc3nc21	-8%[10.9 µM]	x	x	-1%	-6%
O=C(Nc1ccc2c(c1)OCO2)c1cnn2cccnc12	-80%	-28%	20µM*	u	u
Cc1ccc(-c2nc3cc(N)ccc3o2)cc1	-79%	-27%	2.5µM*	4µM*	4µM*
CC(=O)Nc1ccc(-c2cc3ccccc3o2)cc1	x	x	4µM*	x	x
COc1ccccc1-c1nc(NCc2cnc(C)cn2)c2ccccc2n1	-7%	u	0%[2.29 µM]	3%	-7%
CCCCCN=Cc1c(C)[nH]n(-c2nc3ccccc3s2)c1=O	-97%	35%[11.4 µM]	7.9µM*	0.79µM*	1µM*
CCOc1ccc(NC(=O)c2ccc(N)cc2)cc1	-66%	-2%	13µM*	13µM*	13µM*
COCCCNC(=O)c1ccc(-n2c(-c3ccccc3)cc3c2CCCCC3)cc1	-10%[10.9 µM]	x	x	u	u
N#Cc1cccc(NC(=O)c2cc3c(s2)-c2ccc(Cl)cc2SC3)c1	-10%[10.9 µM]	x	x	10µM*	u
CCN(CC)c1ccc2c(c1)oc(=O)c1c(Cl)cc(=O)oc12	-30%	i	-2%	13µM*	13µM*
CCOc1ccccc1NC(=O)c1sc2nc(C)cc(C)c2c1N	23%[10.9 µM]	x	x	1%	5%
C=CCn1c(SCC(=O)Nc2cc(OC)c(NC(=O)c3ccco3)cc2OC)nnc1-c1ccncc1	x	x	x	27%	8%
COc1ccccc1CNC(=O)C1CCCN(S(=O)(=O)c2ccc3c(c2)oc(=O)n3C)C1 (configuration not stated)	-1%[10.9 µM]	x	x	11%	-4%
O=C1c2oc3ccccc3c(=O)c2C(c2cccnc2)N1Cc1ccco1 (configuration not stated)	-25%	78%	3.2µM*	-22%	-25%
COc1cc(S(=O)(=O)NC2CCCCC2)ccc1Cl	-7%	16µM*	3%	13%	47%
COCCn1c(=O)c(C)nc2cnc(Nc3ccccc3)nc21	-6%	-4%	1%[11.4 µM]	-4%	6%
O=C(Nc1cccc(C(=O)OCc2cc(=O)n3c4c(sc3n2)CCCC4)c1)c1ccc(Cl)cc1	-2%[10.9 µM]	x	x	-2%	1%
CCCCN(CCCNC(=O)c1cc(Nc2ccc(OC)cc2OC)nc2ccccc12)Cc1ccccc1	-9%[10.9 µM]	x	x	-20%	-7%
COc1ccc(CCN(C)CCc2ccc(OC)c(OC)c2)cc1OC	0%	u	-4%	-10%	-2%
Cn1c(-c2ccccc2)cnc1SCc1nc2ccccc2c(=O)[nH]1	-50%	0%	5µM*	u	13µM*
CC(=O)Nc1cccc(NC(=O)CSc2ccc(-c3sc(-c4ccccc4)nc3C)nn2)c1	-20%[10.9 µM]	x	x	7.9µM*	14%
COc1ccc(-n2ncc3c2ncn2nc(COc4ccc(Cl)cc4)nc32)cc1	-10%[10.9 µM]	x	x	2%	6%
CC(=O)c1ccc(S(=O)(=O)Nc2cccc(-c3ccc(N4CCCCCC4)nn3)c2)cc1	-12%[10.9 µM]	x	x	6.3µM*	u
COC(=O)c1c(SCC(=O)Nc2cc(C)cc(C)c2)[nH]c2ccccc2c1=O	-8%[10.9 µM]	x	x	13µM*	u
COc1cccc(N2CCN(C(=O)c3cc4c(=O)n(Cc5ccco5)ccc4nc3C)CC2)c1	-5%[10.9 µM]	x	x	-14%	7%
Cc1ccc(C)c(N2CCN(CCCNC(=O)c3ccc4nc(C(C)C)oc4c3)CC2)c1	-20%[10.9 µM]	x	x	-21%	-14%
